Measurements as given in PubChem BioAssay (NCATS).
Results filed as inconclusive are left out. A number with no mark means an inactive call. Active and inactive are the calls of the source. Calls come from the whole dose curve; as a rule, active = well fitted curve in the direction sought with a large enough effect; inconclusive = small, poorly fitted or top-dose-only effect, or another doubt; inactive = no such curve, though single readings can be large; an effect the other way counts as inactive or inconclusive.

Test: qHTS of pediatric cancer cell lines to identify multiple opportunities for drug repurposing: Primary screen for Rh30 cells (AID 1347107); note: % is set by controls: 0 for no effect and ±100 for the full control effect; nearly all actives have a fitted effect of over 75% in size
Conditions: Rh30 rhabdomyosarcoma viability, CellTiter-Glo luminescence, 48 h; series mostly up to 46 µM; activity change, negative = cytotoxic: at the top concentration
Method in brief: (§1)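 Cells (500-1,000/well) rested 5 h, then received compounds for 48 h; metabolically active cells were measured by CellTiter-Glo luminescence. Final concentrations spanned up to 46 µM (MIPE, 11-point) or 0.59 nM-46 µM (NPC, 8-point) in primary screens, 11-point in follow-ups.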

SMILES | activity change, negative = cytotoxic
Cc1ccc(C(=O)c2ccc(CC(=O)O)n2C)cc1 | 20.5%
S=c1[nH]c2ccccc2s1 | 22.8% [at 92.7 µM]
N=C(N)N | 27%
Nc1ccc(C(=O)O)c(O)c1 | 23.4%

Test: qHTS of pediatric cancer cell lines to identify multiple opportunities for drug repurposing: Primary screen for Rh41 cells (AID 1347108); note: nearly all actives have a fitted effect of over 70% in size; note: potency is the fitted concentration of half-maximal effect;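 for activity change, negative = cytotoxic: luminescence drop marks cytotoxic hits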
Conditions: Rh41 rhabdomyosarcoma viability, CellTiter-Glo luminescence, 48 h; series mostly up to 46 µM; activity change, negative = cytotoxic: at the top concentration
Method in brief: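 Cells seeded at 500-1,000 cells/well in growth media, rested 5 hours at 37 degrees C, 5% CO2, then dosed; MIPE compounds at 11-point (from 0.78 nM) and NPC at 8-point (from 0.59 nM) final concentrations. Viability by CellTiter-Glo luminescence after 48 hours.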

SMILES | Potency | activity change, negative = cytotoxic
O=C(CS)Nc1ccccc1 | 21100 nM (active) | 
c1ccc(CCNc2nc(-c3ccccc3)cs2)cc1 |  | -15%
Cc1c(Nc2ncccc2C(=O)O)cccc1C(F)(F)F |  | 20.2%
Nc1ccc([N+](=O)[O-])cc1O |  | 25.9% [at 92.7 µM]
CN(C)[C@@H]1C(=O)C(C(=O)NCN2CCCC2)=C(O)[C@@]2(O)C(=O)C3=C(O)c4c(O)cccc4[C@@](C)(O)C3C[C@@H]12 (stereo partly drawn) |  | 15.7%
O=C(O)c1cc(O)c(O)c(O)c1 |  | 17.2%
O=C(OCc1ccccc1)c1ccccc1 |  | 23.4%
CCCCC1C(=O)N(c2ccccc2)N(c2ccc(O)cc2)C1=O (stereo not drawn) | 5960 nM (active) | 
O=C(O)Cc1cccc(-c2cc(CCCCCCc3ccc(O[C@H]4O[C@H](CO)[C@@H](O)[C@H](O)[C@@H]4O)c(-c4cccc(CC(=O)O)c4)c3)ccc2O[C@H]2O[C@H](CO)[C@@H](O)[C@H](O)[C@@H]2O)c1 |  | 21.7% [at 0.597 µM]
CCCCCCCCCCCCCCCCCC(=O)O |  | 22.9%
CN(C)c1ccc(C(=C2C=CC(=[N+](C)C)C=C2)c2ccccc2)cc1 | 94.4 nM (active) | 
O=C(/C=C/c1ccccc1)NCCO |  | 4.29%
CCCCCCCCCCCCCCCC(=O)OC(C)C |  | 32.7%
N=C1N=C(N)c2cc3ccccc3cc21 | 30600 nM (active) | 
O=c1cc(-c2ccccc2)oc2ccccc12 |  | 9.82% [at 92.7 µM]
CCCOC(=O)c1ccc(O)cc1 |  | 27.1% [at 92.7 µM]
C=CCCCCCCCCC(=O)O |  | 26.2%
CN(C)c1ccc(N=NS(=O)(=O)O)cc1 |  | 25.2% [at 92.7 µM]
COc1cc2c3cc1Oc1cc(ccc1O)C[C@@H]1c4c(cc(OC)c(O)c4Oc4ccc(cc4)C[C@@H]3N(C)CC2)CC[N+]1(C)C |  | 9.27%
O=C(O)/C=C\C(=O)O |  | 14.8%
CCCCCCCCCCCCOCCO |  | 19.6%
COc1cccc2c1C(=O)c1c(O)c3c(c(O)c1C2=O)C[C@@](O)(C(=O)CO)C[C@@H]3O[C@H]1C[C@H](N)[C@H](O[C@@H]2CCCCO2)[C@H](C)O1 | 8410 nM (active) | 
Cc1ccc(C(=O)c2ccc(CC(=O)O)n2C)cc1 |  | 28.7%
S=c1[nH]c2ccccc2s1 |  | 21.6% [at 92.7 µM]
N=C(N)N |  | 11.9%
Nc1ccc(C(=O)O)c(O)c1 |  | 30.7%

Test: qHTS of pediatric cancer cell lines to identify multiple opportunities for drug repurposing: Confirmatory screen for NB1643 cells (AID 1347109); note: nearly all actives have a fitted effect of over 45% in size; note: potency is the fitted concentration of half-maximal effect;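 for activity change, negative = cytotoxic: plate controls were DMSO for no effect and bortezomib for full effect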
Conditions: NB1643 neuroblastoma cell viability; series mostly up to 95.5 µM; activity change, negative = cytotoxic: at the top concentration
Method in brief: as §1

SMILES | activity change, negative = cytotoxic [%] | Potency
Nc1ccc([N+](=O)[O-])cc1O | -27.4 | 
CN(C)c1ccc(C(=C2C=CC(=[N+](C)C)C=C2)c2ccccc2)cc1 |  | 657 nM (active)
N=C1N=C(N)c2cc3ccccc3cc21 |  | 33900 nM (active)
Oc1c(Br)cc(Br)c2cccnc12 |  | 26100 nM (active)
[O-][n+]1ccccc1SSc1cccc[n+]1[O-] |  | 1150 nM (active)

Test: qHTS of pediatric cancer cell lines to identify multiple opportunities for drug repurposing: Confirmatory screen for A673 cells (AID 1347110);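 note: potency is the fitted concentration of half-maximal effect; cells exposed to compound for 48 h before the viability read; nearly all actives have a fitted effect of over 65% in size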
Conditions: A673 Ewing sarcoma cell viability
Method in brief: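 Cells plated at 500-1,000/well were treated five hours later with multi-point dilutions up to 46 µM final. After two days, CellTiter-Glo was added and luminescence read.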

SMILES | Potency
Nc1ccc([N+](=O)[O-])cc1O | 2140 nM (active)
CN(C)c1ccc(C(=C2C=CC(=[N+](C)C)C=C2)c2ccccc2)cc1 | 293 nM (active)
COC(=O)Nc1nc2ccc(C(=O)C3CC3)cc2[nH]1 | 1310 nM (active)
N=C1N=C(N)c2cc3ccccc3cc21 | 38000 nM (active)
Oc1c(Br)cc(Br)c2cccnc12 | 11700 nM (active)
COc1cccc2c1C(=O)c1c(O)c3c(c(O)c1C2=O)C[C@@](O)(C(=O)CO)C[C@@H]3O[C@H]1C[C@H](N)[C@H](O[C@@H]2CCCCO2)[C@H](C)O1 | 3290 nM (active)
[O-][n+]1ccccc1SSc1cccc[n+]1[O-] | 1620 nM (active)

Test: qHTS of pediatric cancer cell lines to identify multiple opportunities for drug repurposing: Confirmatory screen for SK-N-MC cells (AID 1347111);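 note: potency is the fitted concentration of half-maximal effect; cells exposed to compound for 48 h before the readout; nearly all actives have a fitted effect of over 70% in size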
Conditions: SK-N-MC cell viability
Method in brief: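 Seed 500-1,000 cells/well; rest 5 h at 37 degrees C. Pin-transfer compounds, 11-point titration. Incubate 48 h. Add CellTiter-Glo, 15 min RT, read luminescence.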

SMILES | Potency
CN(C)c1ccc(C(=C2C=CC(=[N+](C)C)C=C2)c2ccccc2)cc1 | 369 nM (active)
COC(=O)Nc1nc2ccc(C(=O)C3CC3)cc2[nH]1 | 1040 nM (active)
N=C1N=C(N)c2cc3ccccc3cc21 | 17000 nM (active)
Oc1c(Br)cc(Br)c2cccnc12 | 1170 nM (active)
COc1cccc2c1C(=O)c1c(O)c3c(c(O)c1C2=O)C[C@@](O)(C(=O)CO)C[C@@H]3O[C@H]1C[C@H](N)[C@H](O[C@@H]2CCCCO2)[C@H](C)O1 | 1650 nM (active)
[O-][n+]1ccccc1SSc1cccc[n+]1[O-] | 456 nM (active)

Test: qHTS of pediatric cancer cell lines to identify multiple opportunities for drug repurposing: Confirmatory screen for BT-12 cells (AID 1347112); note: potency is the fitted concentration of half-maximal effect;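 note: viability read after 48 h of compound exposure; nearly all actives have a fitted effect of over 55% in size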; for activity change, negative = cytotoxic: % is set by controls: 0 for no effect and ±100 for the full control effect
Conditions: BT-12 rhabdoid tumor cells, viability; series mostly up to 95.5 µM; activity change, negative = cytotoxic: at the top concentration
Description: Drug repurposing or repositioning has been offered as a strategy for drug development in oncology programs. This approach has special potential for childhood cancers and other rare or orphan diseases, where the expected return on new drug development has been a disincentive to pharmaceuticals.
In this project we exploit the poly-pharmacology of drugs to discover new indications via phenotypic screening of a panel of 19 well-characterized cell lines derived from solid tumors seen in children and adolescents. The goal is to identify approved drugs with previously unrecognized anticancer properties that has the potential to reveal new mechanisms and biological processes involved in carcinogenesis or drug resistance. We employed a titration-based paradigm (quantitative high-throughput screening or qHTS), where all compounds were tested at multiple concentrations for their effect on cell viability. Concentration-response curves (CRCs) were derived directly from the primary screen, and both potency and efficacy values were used to identify compounds with robust bioactivity profiles. We screened the NIH Chemical Genomics Center (NCGC) Pharmaceutical Collection (NPC) and Mechanism Interrogation Plate (MIPE) small molecule collections of approved and investigational compounds against these cell lines; and measured metabolically active cells after 48 hours of compound treatment as a proxy for cell viability.
Assay Submitter: Nathalia J. Martinez, National Center for Advancing Translational Sciences, National Institutes of Health, Rockville, MD, USA; email: natalia.martinez@nih.gov
[1] Shen, M et al. Quantitative high-throughput phenotypic screening of pediatric cancer cell lines identifies multiple opportunities for drug repurposing. Oncotarget 2017 Dec 19;9(4):4758-4772. PMID 29435139.
The cells were obtained from University of North Carolina (UNC), Pediatric Preclinical Testing Program (PPT), and Coriell Institute (CI).
qHTS cell viability assay:
Cells were assayed in growth media at a density of 500-1,000 cells/well. Five microliters of cells were dispensed into 1,536-well, white, solid-bottom, TC-treated plates (Greiner Bio One) using a multidrop dispenser and incubated at 37 degrees C, 5% CO2, under a humidified atmosphere for 5 hours. Twenty-three nanoliters of compounds and controls (neutral control DMSO or positive control bortezomib at final concentration of 2.3 µM) were subsequently transferred by Kalypsys pintool. For primary screens, the MIPE collection was tested at 11-point dilutions (final concentrations range from 0.78 nM to 46 µM) and the NPC collection at 8-point dilutions (final concentrations range from 0.59 nM to 46 µM). Compounds tested in follow-up screens were assayed at 11-point dilutions. Cells were incubated for 48 hours, followed by addition of 3 µL of CellTiter-Glo (Promega). After a 15 min incubation at room temperature, samples were analyzed for luminescence intensity using a ViewLux High-throughput CCD imager equipped with clear filters.

SMILES | activity change, negative = cytotoxic [%] | Potency
Nc1ccc([N+](=O)[O-])cc1O | -24 | 
CN(C)c1ccc(C(=C2C=CC(=[N+](C)C)C=C2)c2ccccc2)cc1 |  | 1850 nM (active)
COC(=O)Nc1nc2ccc(C(=O)C3CC3)cc2[nH]1 |  | 16500 nM (active)
COc1cccc2c1C(=O)c1c(O)c3c(c(O)c1C2=O)C[C@@](O)(C(=O)CO)C[C@@H]3O[C@H]1C[C@H](N)[C@H](O[C@@H]2CCCCO2)[C@H](C)O1 |  | 13100 nM (active)
[O-][n+]1ccccc1SSc1cccc[n+]1[O-] |  | 3230 nM (active)

Test: qHTS of pediatric cancer cell lines to identify multiple opportunities for drug repurposing: Confirmatory screen for LAN-5 cells (AID 1347113); note: nearly all actives have a fitted effect of over 65% in size; note: potency is the fitted concentration of half-maximal effect; for activity change, negative = cytotoxicity: % is set by controls: 0 for no effect and ±100 for the full control effect
Conditions: LAN-5 neuroblastoma cell viability; series mostly up to 95.5 µM; activity change, negative = cytotoxicity: at the top concentration
Method in brief: as §1

SMILES | activity change, negative = cytotoxicity [%] | Potency
Nc1ccc([N+](=O)[O-])cc1O | 2.7 | 
CN(C)c1ccc(C(=C2C=CC(=[N+](C)C)C=C2)c2ccccc2)cc1 |  | 737 nM (active)
N=C1N=C(N)c2cc3ccccc3cc21 |  | 38000 nM (active)
Oc1c(Br)cc(Br)c2cccnc12 |  | 18500 nM (active)
[O-][n+]1ccccc1SSc1cccc[n+]1[O-] |  | 288 nM (active)
